We go through 63 molecules from PubChem BioAssay AID485360 (National Center for Advancing Translational Sciences (NCATS), 2010).

Among all 230,000 compounds or so, about 1,500 (0.65%) were called active. Entries that show only a call come without a potency. About 3% were inconclusive and are not listed. Many of the other results were omitted from the sample, so actives are more common in it than they were. Values without a mark were called inactive. Calls come from the whole dose curve; as a rule, active = well fitted inhibition curve with a large enough effect; inconclusive = small, poorly fitted or top-dose-only effect; inactive = no such curve, though single readings can be large or run the other way.
Potency is the fitted concentration of half-maximal effect.

Chain of Lethal(3)malignant brain tumor-like protein 1 (Homo sapiens) (Q9Y468 whole entry, looked up): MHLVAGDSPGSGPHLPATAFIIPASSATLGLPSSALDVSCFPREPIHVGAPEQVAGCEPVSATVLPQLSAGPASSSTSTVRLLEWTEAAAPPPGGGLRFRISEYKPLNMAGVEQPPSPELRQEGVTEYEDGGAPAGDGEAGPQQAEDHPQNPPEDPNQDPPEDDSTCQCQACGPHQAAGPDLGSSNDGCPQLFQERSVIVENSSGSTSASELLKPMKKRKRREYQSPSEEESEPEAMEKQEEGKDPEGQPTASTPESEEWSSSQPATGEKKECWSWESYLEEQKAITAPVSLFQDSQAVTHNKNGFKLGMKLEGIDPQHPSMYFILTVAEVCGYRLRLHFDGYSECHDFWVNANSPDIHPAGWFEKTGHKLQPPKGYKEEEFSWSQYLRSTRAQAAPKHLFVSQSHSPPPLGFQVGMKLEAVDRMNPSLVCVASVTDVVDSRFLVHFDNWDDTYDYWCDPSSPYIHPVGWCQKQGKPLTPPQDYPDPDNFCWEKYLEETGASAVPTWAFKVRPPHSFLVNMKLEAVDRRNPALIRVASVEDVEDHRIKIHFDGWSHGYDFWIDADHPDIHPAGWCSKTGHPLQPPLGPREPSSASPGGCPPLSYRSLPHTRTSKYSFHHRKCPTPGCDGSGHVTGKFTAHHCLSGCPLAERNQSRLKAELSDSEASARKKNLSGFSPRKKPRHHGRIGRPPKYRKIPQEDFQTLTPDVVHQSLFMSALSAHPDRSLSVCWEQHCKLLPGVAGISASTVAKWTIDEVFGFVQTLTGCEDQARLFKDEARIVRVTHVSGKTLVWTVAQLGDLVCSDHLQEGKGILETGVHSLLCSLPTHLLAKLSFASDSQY

The target of the assay is Lethal(3)malignant brain tumor-like protein 1 (Homo sapiens) (UniProt Q9Y468). As to the kind of experiment: qHTS Assay for the Inhibitors of L3MBTL1. Note: nearly all actives have a fitted effect of over 60% in size. Particulars: AlphaScreen L3MBTL1–H3K9me1 peptide binding; series mostly up to 57.1 µM. The method, boiled down:
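AlphaScreen assay: L3MBTL1 (50 nM final) was preincubated 30 min at room temperature with biotinylated H3(1-15)K9me1 peptide (75 nM final), then 30 min with library compounds; streptavidin donor and nickel chelate acceptor beads (10 ug/mL final) added, 30 min dark.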
For orientation: In qHTS, concentration-response curves come from the screen itself.
Consider `COc1cc(OC)cc(C(=O)OCC(=O)Nc2ccc(F)cc2F)c1`, for which the Potency entry is “inactive”.

Consider `O=C(COC(=O)c1ccc(O)cc1)Nc1nccs1`, for which the Potency entry was “inactive”. Same read-out and setting: to `CSC1=N/C(=C\C=C\c2cccs2)C(=O)S1` belongs 20 µM (active); to `CCCN=C1N(C)C[C@@H]2[C@@H]3C(=O)N(Cc4ccccc4)C(=O)[C@@H]3[C@](C)(C(=O)OC)N12`, “inactive”; to `CC(C)Cn1c(SCC(=O)Nc2ccc(Cl)cc2F)nc(O)cc1=O`, “inactive”.

With `CC(=O)Nc1ccc(C(=O)Nc2cccc(S(=O)(=O)NC3=NCCC3)c2)cc1`, the Potency entry was “inactive”. On the same count and under the same terms, to `COc1cccc2c(C)c(C(=O)O)[nH]c12` belongs 25.1 µM (active). Regarding `O=C(NCc1ccccn1)c1ccc2nc(-c3ccco3)c(-c3ccco3)nc2c1`, the Potency was 3.55 µM (active).

On to `CN(C(=O)CSc1nnc(-c2ccc(C(C)(C)C)cc2)n1C)C1CCS(=O)(=O)C1` (stereo not drawn), for which the Potency result is “inactive”. In the case of `Cn1cc[n+](C)c1COc1ccc(C=O)cc1`, the Potency entry is “inactive”. On the same count and under the same terms, under `CCCCN(C(=O)CCNC(=O)NC12CC3CC(CC(C3)C1)C2)c1c(N)n(CCCC)c(=O)[nH]c1=O` stands “inactive”; under `Oc1c(C(c2ccccn2)N2CCOCC2)ccc2cccnc12` (stereo not drawn), 8.91 µM (active); under `CCCCC[C@@H]1C=C(C(=O)O)[C@H](c2ccc(C#N)cc2)N1S(=O)(=O)c1ccc(C)cc1`, “inactive”. Still for that read-out and setting: under `Cc1c(C(=O)N/N=C/c2ccccc2)[nH]c2c([N+](=O)[O-])cccc12` stands “inactive”.

With `CCOC(=O)N1CCN(C(=O)C(C)NC(=O)c2ccco2)CC1` (stereo not drawn), the Potency result is “inactive”. Still for that read-out and setting: to `CSc1nc(-c2ccco2)nn1C(=O)CCc1ccccc1` belongs “inactive”; to `Cc1ccc(S(=O)(=O)NCCC(=O)OCC(=O)N(C)c2ccccc2)cc1`, “inactive”; to `O=C(CCC1CCCCC1)Nc1cc(C(F)(F)F)ccc1N1CCOCC1`, “inactive”.

Turning to `Cc1ccc(OCC(=O)NC(C)c2ccccc2)cc1C` (stereo not drawn), the Potency result was “inactive”. In the case of `CCOc1c(Br)cc(/C=C2\C(=O)N(CCC#N)N=C2C)cc1OC`, the Potency is 14.1 µM (active). On the same count and under the same terms, under `O=C(Nc1ncccc1O)c1ccc(C(=O)c2ccccc2)cc1` stands “inactive”; under `COC(=O)[C@]1(C)CCC[C@@]2(C)C3CC[C@]4(OC(C)=O)C[C@@]3(CCC21)CC4=NO` (stereo partly drawn), “inactive”; under `CC(Cc1ccccc1)C(=O)N(C)Cc1ccccc1` (stereo not drawn), “inactive”. Same read-out and setting: to `COc1ccc2nc3n(c(=O)c2c1)-c1cc(C)ccc1C(=O)NC3Cc1ccc(O)cc1` (stereo not drawn) belongs “inactive”; to `CCOC(=O)c1c(C)[nH]c(C(=O)NCc2ccccc2OC)c1C`, “inactive”. Still for that read-out and setting: under `CCCCOC(=O)Nc1nccs1` stands 8.91 µM (active). Consider `N#Cc1ccccc1CN1C(=O)S/C(=C/c2cccn2-c2cccc(C(=O)O)c2)C1=O`, for which the Potency is 22.4 µM (active). For `COc1ccc(NC(=O)Nc2ccc3nsnc3c2)cc1`, the Potency entry is “inactive”.

With `COc1cc2c(-c3ccc4c(c3)OCO4)c(-c3ccsc3)oc(=O)c2cc1OC`, the Potency entry was “inactive”. With `CCOCCOC(=O)C1=C(C)NC(=O)NC1c1ccc2c(c1)OCO2` (stereo not drawn), the Potency result is “inactive”.

`CCNC(=O)N(CC)C[C@H]1N[C@@](CC)(C(=O)OC)[C@H]2C(=O)N(Cc3ccccc3)C(=O)[C@@H]12`: the Potency result is “inactive”. `Cc1cc([N+](=O)[O-])ccc1NC(=O)c1ccc(NC(=O)C(C)C)cc1`: the activity, negative = inhibition was -0.242% [at 11.4 µM]. Take `CCn1c(=S)[nH]c2cc(S(=O)(=O)N3CCOCC3)ccc21`: the Potency entry is “inactive”. Consider `O=c1[nH]c(N2CCOCC2)nc2ccccc12`, for which the Potency entry is “inactive”.

Take `Cc1cc(C=O)c(C)n1-c1ccc(NC2CCCCC2)c([N+](=O)[O-])c1`: the Potency is 15.8 µM (active). On the same count and under the same terms, under `COc1ccc(CCNC(=S)N2CCN(S(=O)(=O)c3ccc(F)cc3)CC2)cc1` stands “inactive”; under `COc1ccc(C(=O)CSc2nnc(COc3ccccc3)n2Cc2ccco2)cc1`, “inactive”; under `Cc1ccccc1NC(=S)NC(=O)Cc1ccc(Cl)cc1`, “inactive”. On the same count and under the same terms, under `COc1ccc(OCCCC(=O)Nc2cccc(S(=O)(=O)N3CCCCCC3)c2)cc1` stands “inactive”; under `CCOC(=O)N1CCN(C(=O)c2ccccc2SCC(=O)NCC2CCCCC2)CC1`, “inactive”.

As for `Cc1ccc(Cn2c(C)nc3c(c2=O)c2nc4ccccc4nc2n3Cc2ccco2)cc1`, the Potency is 17.8 µM (active). Still for that read-out and setting: to `CCCn1c(C)cc(/C=C(\C#N)C(=O)OCC(=O)N(C)c2c(N)n(Cc3ccccc3)c(=O)[nH]c2=O)c1C` belongs “inactive”; to `CC(OC(=O)CNC(=O)c1ccc(Cl)c([N+](=O)[O-])c1)C(=O)NCc1ccco1` (stereo not drawn), “inactive”. Still for that read-out and setting: under `CCC(CO)Oc1cc(NC(=O)c2cccc3ccccc23)c2ncn(C(C)C)c2c1` (stereo not drawn) stands “inactive”. On the same count and under the same terms, under `CN(C)c1ccc(Nc2c3c4c(cccc4n(C)c2=O)C(=O)c2ccccc2-3)cc1` stands 7.94 µM (active); under `COc1ccc(NC(=O)Nc2cccc3cccnc23)cc1`, “inactive”.

For `O=[N+]([O-])c1ccc2c(c1)Nc1nc3ccccc3nc1N2`, the Potency result is “inactive”. Turning to `O=[N+]([O-])c1cccc(/C([O-])=C(/C(=S)Nc2ccccc2F)[n+]2ccccc2)c1`, the Potency result was “inactive”. Still for that read-out and setting: to `COc1ccccc1N1CC(C(=O)NCCN2C(=O)S/C(=C\c3cccnc3)C2=O)CC1=O` (stereo not drawn) belongs “inactive”; to `Cc1ccc(S(=O)(=O)CCC(=O)OCC(=O)NCCc2ccc(S(N)(=O)=O)cc2)cc1`, “inactive”; to `CCOc1cc(/C=N/O)cc(Br)c1OC`, “inactive”. `CCOc1ccc(C(=O)Nc2ccncc2)cc1`: the Potency result was “inactive”. Turning to `CCOc1ccc(NC(=O)CCC(=O)N/N=C/c2ccc([N+](=O)[O-])s2)cc1`, the Potency entry is “inactive”. On the same count and under the same terms, to `CC(C)(C)NS(=O)(=O)NC(=O)C1=C(N2CCCC2)COC1=O` belongs “inactive”; to `N#CCN(C(=O)COC(=O)C1CC2CCCC(C1)C2=O)c1ccccc1` (stereo not drawn), “inactive”. As for `C=CCOc1c(Br)cc(/C=N\n2nnnc2N)cc1OC`, the Potency entry was “inactive”. Same read-out and setting: to `CC(C)(C)c1cc(C(=O)N/N=C/c2ccc([N+](=O)[O-])s2)n[nH]1` belongs “inactive”; to `CC(=O)c1c(C)n(-c2ccc(C)cc2)c2ccc(O)cc12`, “inactive”. Same read-out and setting: under `CCOC(=O)/C=c1\s/c(=C\c2ccccc2OC)c(=O)n1CC(=O)N1CCOCC1` stands “inactive”; under `C=C1c2c(Cl)ccc(O)c2C(O)=C2C(=O)[C@]3(O)C(O)=C(C(N)=O)C(=O)[C@@H](N(C)C)[C@@H]3[C@@H](O)C12` (stereo partly drawn), 0.447 µM (active). On the same count and under the same terms, under `CC(C)(C)c1ccc(NC(=O)NCc2ccco2)cc1` stands “inactive”; under `CC[C@]12c3[nH]c4ccc(Cl)cc4c3CCN1C(=O)[C@@H](CC(=O)NCCN1CCOCC1)C[C@@H]2C(=O)N1CCN(C(=O)C2CC2)CC1`, “inactive”; under `CC1(C)Cc2c(C#N)c(SCc3nc4ccccc4[nH]3)nc(N3CCOCC3)c2CO1`, “inactive”.
